# Test results taken from PubChem BioAssay AID1445 (SRMLSC, 2008).
# The whole screen tested about 220,000 compounds, of which about 910 (0.41%) were called active. The entries come from a sample that favours actives as a whole. Results with a measured potency or affinity are listed apart. Unmarked numbers belong to inactive results.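 How the source made its calls: active means primary inhibition above the hit cutoff, then over 50% inhibition at one or more dose response concentrations (cut at about 23% in these data, passing the limit was not always enough); inconclusive means conflicting primary data, or primary hits not chosen for dose response; inactive means low primary inhibition, or under 50% at every dose.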
# Biological target: Aminopeptidase N (Plasmodium falciparum (isolate 3D7)) (UniProt O96935)
# Sequence (O96935 whole entry, looked up): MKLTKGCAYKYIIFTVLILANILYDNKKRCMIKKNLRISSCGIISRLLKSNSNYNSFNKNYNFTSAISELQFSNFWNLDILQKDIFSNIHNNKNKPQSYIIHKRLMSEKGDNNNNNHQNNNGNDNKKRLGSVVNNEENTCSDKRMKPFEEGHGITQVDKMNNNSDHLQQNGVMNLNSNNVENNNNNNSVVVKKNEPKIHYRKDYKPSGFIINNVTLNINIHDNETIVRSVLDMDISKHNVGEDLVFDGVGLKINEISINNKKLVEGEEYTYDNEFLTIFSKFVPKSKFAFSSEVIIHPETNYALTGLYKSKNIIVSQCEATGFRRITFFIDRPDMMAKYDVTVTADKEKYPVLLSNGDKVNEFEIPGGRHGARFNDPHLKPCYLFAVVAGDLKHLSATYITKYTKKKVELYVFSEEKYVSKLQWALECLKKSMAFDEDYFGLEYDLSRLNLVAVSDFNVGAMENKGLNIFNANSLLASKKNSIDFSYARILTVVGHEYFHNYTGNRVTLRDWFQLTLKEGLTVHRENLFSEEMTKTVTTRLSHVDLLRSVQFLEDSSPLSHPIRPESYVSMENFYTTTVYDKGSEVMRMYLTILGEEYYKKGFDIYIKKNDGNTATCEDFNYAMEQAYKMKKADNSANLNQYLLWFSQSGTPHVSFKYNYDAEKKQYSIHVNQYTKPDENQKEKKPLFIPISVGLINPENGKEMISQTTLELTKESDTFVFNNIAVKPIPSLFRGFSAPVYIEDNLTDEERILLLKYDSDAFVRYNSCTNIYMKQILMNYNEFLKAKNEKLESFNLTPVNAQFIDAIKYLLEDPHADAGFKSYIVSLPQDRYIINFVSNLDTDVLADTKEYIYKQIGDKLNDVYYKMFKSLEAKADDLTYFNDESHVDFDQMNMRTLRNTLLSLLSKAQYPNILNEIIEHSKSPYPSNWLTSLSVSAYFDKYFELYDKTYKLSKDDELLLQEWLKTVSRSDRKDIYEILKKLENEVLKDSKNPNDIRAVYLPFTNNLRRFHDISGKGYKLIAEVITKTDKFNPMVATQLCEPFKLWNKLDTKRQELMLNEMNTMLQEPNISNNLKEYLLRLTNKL
# Experiment: P. falciparum M1AAP inhibitors, biochemical, fluorogenic H-Leu-NHMec substrate, 1536-well (AID 1445);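 further: plate controls were DMSO full reaction for no effect and no enzyme background for full effect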
# Conditions: recombinant M1AAP, H-Leu-NHMec fluorogenic kinetic assay; at 30 µM, active compounds read high unless noted
row,SMILES,inhibition
1,C=CCNc1ncnc2c1ncn2C1OC(CO)C(O)C1O (stereo unspecified),-2.12%
2,Cc1cccc(Nc2nc(N)nc(CN3CCN(C)CC3)n2)c1,9.59%
3,Cc1cccc(C)c1NC(=O)C1C2C=CC(C2)C1C(=O)NCc1ccccn1 (stereo unspecified),15.1%
4,O=C(N/N=C/c1ccc(O)c(O)c1)C1c2ccccc2Oc2ccccc21,25.6% (active)
5,O=C(O)c1cccc(-n2cccc2/C=C2\SC(=O)N(Cc3ccccc3F)C2=O)c1,15.3%
6,N#C/C(=C/c1ccncc1)c1nc2ccccc2s1,-2.18%
7,CC(Oc1cc(F)ccc1[N+](=O)[O-])C(=O)N(C)CC(=O)Nc1ccccc1C(F)(F)F (stereo unspecified),7.16%
8,O=C(CN1CCC(NC(=O)c2ccc(F)cc2)CC1)NCc1ccccc1F,31.9%
9,Cc1ccc(COc2ccccc2-c2cc(C(=O)N/N=C/c3cccnc3)[nH]n2)cc1,4.58%
10,COCCNC(=S)Nc1ccc(N2CCCCC2)cc1,2.09%
11,CCCn1c(CNc2ccccc2O)nc2ccccc21,0.88%
12,Cc1ccc(S(=O)(=O)N(C)C)cc1NC(=O)c1sccc1Cl,0.57%
13,COc1ccc(NC(=O)CSc2nnc(Cc3cccn3C)n2-c2ccc(OC)cc2)cc1,5.21%
14,Cc1ccc(C)c(CN2CCCN(C(=O)Cn3ncc4c3-c3ccccc3OC4)C2)c1,3.24%
15,CCOC(=O)C/C(C)=N\Nc1nc(-c2ccccc2)cs1,1.35%
16,COc1ccc2c(c1)C=C(CN1CCN(C(C)C)C(CCO)C1)CO2 (stereo unspecified),-13.9%
17,Cn1cc(/C=C2\SC(=S)N(NC(=O)c3ccccc3)C2=O)c2ccccc21,3.01%
18,NNC(=O)Cn1nc2n(c1=O)-c1ccccc1SC2,-0.09%
19,Cc1ccc(C(=O)NC2CCN(CC(=O)NCc3cccs3)CC2)cc1,15.8%
20,CCOc1ccc(CCNC(=O)C2CCCN(c3nn4c(=O)cc(C)nc4s3)C2)cc1 (stereo unspecified),1.13%
21,Cc1cn(-c2ccccc2)c(C)c1/C=N\Nc1nc(N2CCOCC2)nc(N2CCOCC2)n1,4.34%
22,Cc1cc(C)nc(NS(=O)(=O)c2cccs2)c1,-0.13%
23,Cn1c(=O)cc(SCC(=O)N2CCCC2)c2ccccc21,7.32%

row,SMILES,inhibition
1,COc1ccc(C2=C/C(=C\c3ccc(OC(C)=O)cc3)C(=O)O2)cc1,-2.13%
2,Cc1cc(SCC(=O)N/N=C/c2ccc(O)cc2O)c(C)cc1Br,24% (active)
3,COC(=O)c1c(C)oc(C)c1S(=O)(=O)N1CCCCC1,0.96%
4,O=C(Cc1csc(-c2ccccc2)n1)NCc1ccccc1F,2.51%
5,O=C(CSc1nc2c(c(=O)[nH]1)CCCC2)Nc1ccc(Cl)cc1F,-2.08%
6,S=C(NCCCn1ccnc1)NC1CCCCC1,6.56%
7,C/C(N)=C(/C#N)C(=O)COC(=O)Cc1coc2cc(C)ccc12,4.44%
8,CCOc1ccccc1CN1CCN(Cc2[nH]c3ccccc3c2C)CC1CCO (stereo unspecified),-0.18%
9,O=C(CNC(=O)c1ccccc1Br)N/N=C/c1ccccc1O,-1.99%
10,O=C(Cc1cccs1)NCc1ccccc1,3.77%
11,Cc1sc(NC(=O)CSc2nnc(-c3ccc(F)cc3)o2)c(C#N)c1C,16%
12,CCN(CC)C(C(=O)NC1CCCCC1)c1ccc(C)cc1 (stereo unspecified),-1.29%
13,COCCNC(=O)COc1ncnc2ccc(Br)cc12,0.71%
14,COc1ccc(NC(=O)C2C3C=CC(C3)C2C(=O)NCc2ccco2)cc1 (stereo unspecified),4.82%
15,CC(C)CSC1=NSC2=NC(=O)/C(=C\c3coc4ccccc4c3=O)C(=N)N12,19.5%
16,CC1(C)Cc2c(sc(/N=C/N3CCCCC3)c2C#N)C(C)(C)N1,6.45%
17,COC(=O)c1nc(N)sc1-c1ccc(Cl)cc1,7.93%
18,O=C(C1CCCCC1)N1CCCn2c1nc1ccccc12,26.8% (active)
19,Nc1nnc(CC(=O)N/N=C/c2cccc([N+](=O)[O-])c2)s1,-3.46%
20,O=C(O)c1ccc(N2C(=O)c3cccc4c(C(=O)O)ccc(c34)C2=O)cc1,10.1%
21,CC(c1ccccc1)C1CC(=O)N(C2CCCCC2)C1=O (stereo unspecified),-0.34%
22,Clc1cccc(-c2ccc(CNCCCN3CCOCC3)o2)c1,2.45%
23,CCCn1c(N2CCN(C)CC2)nc2c1c(=O)[nH]c(=O)n2C,-4.63%

row,SMILES,inhibition
1,O=C(O)CCc1ccc(-c2ccccc2)n1NC(=O)c1ccco1,3.09%
2,Cc1cc(NC(=O)c2cncc(Br)c2)n(-c2ccccn2)n1,1.7%
3,CCOc1ccccc1-n1c(SCC(=O)N(C(C)C)C(C)C)nnc1-c1cccnc1,5.81%
4,Cc1cc2cc(C(c3nnnn3Cc3ccco3)N3CCCCC3)c(=O)[nH]c2cc1C (stereo unspecified),26.8% (active)
5,COc1ccc(OC)c(S(=O)(=O)N2CCC(C(=O)NCc3ccccc3)CC2)c1,57.9% (active)
6,COc1ccc(C(=O)Nc2nc3nc(-c4ccccc4)cc(=O)n3[nH]2)cc1,10.9%
7,Cc1ccccc1Cn1nnc2c1C(=O)c1ccccc1C2=O,-4.07%
8,Cc1ccc(NS(=O)(=O)Cc2ccccc2)nc1,5.38%
9,CC(C)NC(=O)c1sc2nc3c(c(-c4cccs4)c2c1N)CN(C)CC3,5.01%
10,Cc1cc(C)n(-c2nc3ccccc3nc2N2CCCC2)n1,7.98%
11,O=C(O)c1cccc(N2C(=O)c3ccc4c5c(ccc(c35)C2=O)C(=O)N(c2cccc(C(=O)O)c2)C4=O)c1,11.6%
12,CCCNC(=O)c1ccc2c(=O)n3c(-c4ccc(C)cc4)csc3nc2c1,10%
13,COc1nnc(-c2ccc(N3CCOCC3)c(NC(C)=O)c2)c2ccccc12,4.98%
14,Cc1cc2ccccc2nc1SCC(=O)N1CCCC1,11.8%
15,Cc1ccc(NC(=O)NC2=NN(c3ccccc3)C(=O)/C2=C2/CCCN2C)cc1,8.56%
16,CN(C)C(=O)CN1C(=O)C2CCCCN2C(=O)c2ccccc21 (stereo unspecified),8.25%
17,CNc1oc(-c2ccc(C)cc2)nc1P(=O)(c1ccccc1)c1ccccc1,-2.06%
18,COc1ccc(S(=O)(=O)N2CCC(C(=O)NCc3cccs3)CC2)cc1,6.28%
19,Cc1cc(C(C)(C)C)ccc1OCCN1CCCC1,8.65%
20,CC(C)Cn1c(SCC(=O)N2CCN(C(=O)c3ccco3)CC2)nc2ccccc2c1=O,7.56%
21,CCc1cc2c(=O)c(-c3nc4ccccc4n3C)c(C)oc2c(CN(CC)CC)c1O,6.03%
22,O=C(NCc1ccco1)c1ccc(Br)c(S(=O)(=O)N2CCCCC2)c1,3.95%
23,O=C(CN1CCC(C(=O)c2cccc(F)c2)CC1)NCc1cccs1,11.7%

row,SMILES,inhibition
1,CCNC(=O)COc1ccc(/C=N/NC(=O)c2cccnc2)cc1OC,3.71%
2,CCc1c(C)c2ccc(OCC(=O)N(C)C)c(C)c2oc1=O,0.38%
3,CN(C)CCNC(=O)CN1C(=O)COc2ccc(C(C)(C)C)cc21,0.77%
4,CCOC(=O)c1c(NC(=O)C2CCCO2)sc(C)c1C (stereo unspecified),2.42%
5,CCC(C)NC(=O)CN(C)S(=O)(=O)c1ccc2c(c1)c(=O)n(C)c(=O)n2C (stereo unspecified),-4.82%
6,CCN(CC)c1nc2ccccc2nc1-n1nc(C)cc1C,25.1% (active)
7,COc1cccc(OC)c1NC(=O)CN1CCC(NC(=O)c2cccc(F)c2)CC1,20.7%
8,CC(=O)Nc1cc2c(cc1[N+](=O)[O-])OCCO2,6.17%
9,CC(C)(C)NC(=O)Cn1nnc(-c2ccc(S(C)(=O)=O)cc2)n1,9.97%
10,COc1ccccc1NC(=O)Cn1nc(Cc2cccnc2)c2ccccc2c1=O,4.36%
11,Cc1c(O)c(CN2CCCCC2)cc2c1oc(=O)c1ccccc12,1.46%
12,O=C1c2ccccc2C(=O)N1Cc1ccco1,3.2%
13,NS(=O)(=O)c1ccc(CCNC(=O)c2ccc(S(=O)(=O)N3CCCCC3)cc2)cc1,15.2%
14,CC(=O)NC(=S)NNC(=O)COc1ccc([N+](=O)[O-])cc1,-19.9%
15,CCOC(=O)C1CCCN(CC(=O)/C=C2/N(C)c3ccccc3C2(C)C)C1 (stereo unspecified),9.72%
16,COc1cccc(NC(=S)N(CCc2ccc(OC)c(OC)c2)Cc2ccccn2)c1,4.47%
17,O=C(Cc1c[nH]c2ccccc12)N/N=C/c1ccccc1O,20.7%
18,CC1(C)OC2OC(C(=O)N/N=C/c3ccccc3F)C3OC(C)(C)OC3C2O1 (stereo unspecified),-0.42%
19,Cc1cc(-c2nnc(SCC(=O)Nc3nc(-c4ccccc4)cs3)o2)no1,17.1%
20,CS(C)(=O)=NS(=O)(=O)c1ccc(Cl)cc1,1.82%
21,COC(=O)c1ccc(/C=C2\N=C(SC)SC2=O)cc1,6.81%
22,c1ccc(-c2nc3nc4ccccc4nc3n2CC2CCCO2)cc1 (stereo unspecified),15.8%
